Reference: PubChem BioAssay (NCI)
This is part of a sample that, as a whole, favours compounds with a hit. Of some 83,000 tested, about 20% had one in any assay.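 Activity criterion: percent growth below 10, measured after cells in 96-well plates were exposed to a single compound concentration for 48 hours.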 A number with no mark means an inactive call. The source made the active and inactive calls.

Columns and labels:
Assay in all cases: NCI-60 one-dose screen, 48 h (100 = growth as untreated, 0 = no growth, -100 = all killed)
Conditions in all cases: 10 µM unless noted
DU-145 prostate = test system: DU-145 prostate
K-562 leukemia = test system: K-562 leukemia
MALME-3M melanoma = test system: MALME-3M melanoma
MDA-MB-231 breast = test system: MDA-MB-231 breast
RXF 393 renal = test system: RXF 393 renal
SF-268 CNS = test system: SF-268 CNS
SF-295 CNS = test system: SF-295 CNS
SF-539 CNS = test system: SF-539 CNS
UACC-257 melanoma = test system: UACC-257 melanoma
M14 melanoma = test system: M14 melanoma
HT29 colon = test system: HT29 colon
SNB-75 CNS = test system: SNB-75 CNS
SNB-19 CNS = test system: SNB-19 CNS
U251 CNS = test system: U251 CNS
PC-3 prostate = test system: PC-3 prostate
SK-MEL-5 melanoma = test system: SK-MEL-5 melanoma
UACC-62 melanoma = test system: UACC-62 melanoma
LOX IMVI melanoma = test system: LOX IMVI melanoma
SK-MEL-28 melanoma = test system: SK-MEL-28 melanoma

Structure (SMILES) | growth (DU-145 prostate) | growth (K-562 leukemia) | growth (MALME-3M melanoma) | growth (MDA-MB-231 breast) | growth (RXF 393 renal) | growth (SF-268 CNS) | growth (SF-295 CNS) | growth (SF-539 CNS) | growth (UACC-257 melanoma) | growth (M14 melanoma) | growth (HT29 colon) | growth (SNB-75 CNS) | growth (SNB-19 CNS) | growth (U251 CNS) | growth (PC-3 prostate) | growth (SK-MEL-5 melanoma) | growth (UACC-62 melanoma) | growth (LOX IMVI melanoma) | growth (SK-MEL-28 melanoma)
N#C/C(=C\c1cn(Cc2ccccc2)c2ccccc12)C(=O)Nc1ncc(Cc2ccccc2Cl)s1 | 24.3% | 26.2% | -7.28% (active) | 19.8% | 40.8% | 64.1% | 8.89% (active) | 13.5% | -38.2% (active) | 38.9% | 28.2% | -12.7% (active) | 72.4% | -9.08% (active) | 40.6% | 57.6% | -40.4% (active) | 24.7% | 29.9%
COc1cccc(/C=C/C(=O)c2cc3c(N)c(C(=O)Nc4cccc5ccccc45)sc3nc2C)c1 | 7.62% (active) | 10.4% | 33.5% | -3.88% (active) | -31.6% (active) | 15.3% | 15.5% | -67.3% (active) | 61.7% | 2.46% (active) | -11.2% (active) | -16.4% (active) |  | -11.4% (active) | 27.7% | -19.7% (active) | -18.3% (active) | -66.8% (active) | 39.2%
CN(C)CCCC1(c2ccc(F)cc2)OCc2cc(-c3cc4ccccc4s3)ccc21 (stereo not drawn) | 18% | -17.5% (active) | -77.4% (active) | -42.4% (active) | 34.8% | 38.3% | 70.4% | -58.8% (active) | -29.1% (active) | -68.7% (active) | -67.1% (active) | 25.2% | 71.2% | -83% (active) | 28.8% | 60.9% | -62.1% (active) | -93.6% (active) | -87.5% (active)
Cc1ccc(N2C(=O)CCC2=O)cc1 | 112% | 113% | 108% | 93.7% | 121% | 103% | 99.7% | 101% | 109% | 90.9% | 98.9% | 103% | 104% | 105% | 99.5% | 100% | 98% | 102% | 105%
COc1ccc(C2=CC(c3cc(OC)c(OC)c(OC)c3)n3ncnc3N2)cc1 (stereo not drawn) | -24.7% (active) | 9.56% (active) | 75.8% | 8.42% (active) | 71.1% | 31.4% | 13.5% | -1.69% (active) | 56.5% | -2.18% (active) | 1.66% (active) |  | 36% | 6.34% (active) | 21.7% | 1.68% (active) | 51.9% | 22.2% | 54.3%
